Measured values published in PubChem BioAssay (NCATS).
Results filed as inconclusive are left out. Activity calls are given as the source filed them. Unless noted, calls follow the shape of the full dose curve.

How the values were obtained:
[1] = qHTS for Inhibitors of the Functional Ribonucleoprotein Complex (vRNP) of Lassa (LASV) Arenavirus: LASV Primary Screen - GLuc reporter signal (AID 1347082; calls by dose curve; tested in HEK293 reporter line; also: nearly all actives have a fitted effect of over 60% in size)
[2] = qHTS for Inhibitors of the Functional Ribonucleoprotein Complex (vRNP) of Lassa (LASV) Arenavirus: Viability assay - alamar blue signal for LASV Primary Screen (AID 1347083; calls by dose curve; tested in HEK293 reporter line; also: nearly all actives have a fitted effect of over 80% in size)
[3] = qHTS for Inhibitors of the Functional Ribonucleoprotein Complex (vRNP) of Lymphocytic Choriomeningitis Arenaviruses (LCMV): Viability assay - alamar blue signal for LCMV Primary Screen (AID 1347085; calls by dose curve; tested in HEK293 reporter line; also: nearly all actives have a fitted effect of over 80% in size)
[4] = target: Nucleoprotein (Lymphocytic choriomeningitis virus (strain Armstrong)) (UniProt P09992); test: qHTS for Inhibitors of the Functional Ribonucleoprotein Complex (vRNP) of Lymphocytic Choriomeningitis Arenaviruses (LCMV): LCMV Primary Screen - GLuc reporter signal (AID 1347086); also: nearly all actives have a fitted effect of over 70% in size

Measured: Potency
Also: series mostly up to about 57 µM.

Sequence of Nucleoprotein (Lymphocytic choriomeningitis virus (strain Armstrong)) (P09992 whole entry, looked up): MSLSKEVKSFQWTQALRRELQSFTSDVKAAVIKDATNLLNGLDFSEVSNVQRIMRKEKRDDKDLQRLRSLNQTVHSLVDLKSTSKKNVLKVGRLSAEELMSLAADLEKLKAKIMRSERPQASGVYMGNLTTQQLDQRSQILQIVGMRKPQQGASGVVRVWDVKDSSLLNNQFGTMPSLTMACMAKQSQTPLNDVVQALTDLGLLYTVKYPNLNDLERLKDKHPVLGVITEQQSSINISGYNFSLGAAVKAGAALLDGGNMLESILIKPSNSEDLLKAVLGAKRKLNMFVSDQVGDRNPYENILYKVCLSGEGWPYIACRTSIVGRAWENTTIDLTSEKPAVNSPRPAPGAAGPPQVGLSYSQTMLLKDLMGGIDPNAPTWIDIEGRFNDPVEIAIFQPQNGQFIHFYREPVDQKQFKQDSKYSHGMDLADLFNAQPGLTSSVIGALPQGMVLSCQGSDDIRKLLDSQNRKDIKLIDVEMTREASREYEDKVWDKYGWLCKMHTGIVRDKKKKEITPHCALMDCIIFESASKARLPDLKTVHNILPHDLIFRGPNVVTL

O=C1Nc2ccc(Cl)cc2[C@@](C#CC2CC2)(C(F)(F)F)O1
inactive: [1] | [2] | [3] | [4]

COc1nc(N)nc2c1ncn2[C@@H]1O[C@H](CO)[C@@H](O)[C@@H]1O
inactive: [1] | [2] | [3] | [4]

OCCN(CCO)c1nc(N2CCCCC2)c2nc(N(CCO)CCO)nc(N3CCCCC3)c2n1
inactive: [1] | [2] | [3] | [4]

CCn1cc(C(=O)O)c(=O)c2cc(F)c(N3CCNCC3)cc21
inactive: [1] | [2] | [3] | [4]

C[N+]1(C)CCC(OC(=O)C(O)(c2ccccc2)C2CCCC2)C1 (stereo unspecified)
inactive: [1] | [2] | [3] | [4]

C[C@@H](O)[C@H]1C(=O)N2C(C(=O)O)=C(S[C@@H]3CN[C@H](CNS(N)(=O)=O)C3)[C@H](C)[C@H]12
inactive: [1] | [2] | [3] | [4]

N[C@@H]1CONC1=O
inactive: [1] | [2] | [3] | [4]

CS(=O)(=O)OCCCCOS(C)(=O)=O
inactive: [1] | [2] | [3] | [4]

C[C@@H](NCCCc1cccc(C(F)(F)F)c1)c1cccc2ccccc12
inactive: [1] | [2] | [3] | [4]

CN1CCC[C@@H]1Cc1c[nH]c2ccc(CCS(=O)(=O)c3ccccc3)cc12
inactive: [1] | [2] | [3] | [4]

CN1CCC(=C2c3ccccc3C=Cc3ccccc32)CC1
inactive: [1] | [2] | [3] | [4]

CN(C)CCOC(C)(c1ccccc1)c1ccccn1 (stereo unspecified)
inactive: [1] | [2] | [3] | [4]

CCOC(=O)[C@H](CCc1ccccc1)N[C@@H](C)C(=O)N1Cc2cc(OC)c(OC)cc2C[C@H]1C(=O)O
inactive: [1] | [2] | [3] | [4]

NC(=Nc1ccccc1)Nc1ccccc1
inactive: [1] | [2] | [3] | [4]

CC(CN1c2ccccc2Sc2ccccc21)N(C)C (stereo unspecified)
inactive: [1] | [2] | [3] | [4]

OC(Cn1cncn1)(Cn1cncn1)c1ccc(F)cc1F
inactive: [1] | [2] | [3] | [4]

CN1C(=O)CC(C)(c2ccccc2)C1=O (stereo unspecified)
inactive: [1] | [2] | [3] | [4]

N[C@@H](C(=O)N[C@@H]1C(=O)N2C(C(=O)O)=C(Cl)CS[C@H]12)c1ccccc1
inactive: [1] | [2] | [3] | [4]

CCC[C@H](N[C@@H](C)C(=O)N1[C@H](C(=O)O)C[C@@H]2CCCC[C@@H]21)C(=O)OCC
inactive: [1] | [2] | [3] | [4]

COc1ccc([C@@H]2Sc3ccccc3N(CCN(C)C)C(=O)[C@@H]2OC(C)=O)cc1
inactive: [1] | [2] | [3] | [4]

CC(C)Oc1ccc2c(=O)c(-c3ccccc3)coc2c1
inactive: [1] | [2] | [3] | [4]

C[C@](N)(Cc1ccc(O)c(O)c1)C(=O)O
inactive: [1] | [2] | [3] | [4]

Cc1cc(C)cc(OCC2CNC(=O)O2)c1 (stereo unspecified)
inactive: [1] | [2] | [3] | [4]

CCC1(c2ccccc2)C(=O)NCNC1=O
inactive: [1] | [2] | [3] | [4]

C1N2CN3CN1CN(C2)C3
inactive: [1] | [2] | [3] | [4]

CN(N=O)C(=O)N[C@@H]1[C@@H](O)[C@H](O)[C@@H](CO)O[C@@H]1O
inactive: [1] | [2] | [3] | [4]

COC(=O)C(c1ccccc1Cl)N1CCc2sccc2C1 (stereo unspecified)
inactive: [1] | [2] | [3] | [4]

Cc1cnc(C(=O)NCCc2ccc(S(=O)(=O)NC(=O)NC3CCCCC3)cc2)cn1
inactive: [1] | [2] | [3] | [4]

CC(C)NCC(O)COc1cccc2[nH]ccc12 (stereo unspecified)
inactive: [1] | [2] | [3] | [4]

Cc1c(O)cccc1C(=O)N[C@@H](CSc1ccccc1)[C@H](O)CN1C[C@H]2CCCC[C@H]2C[C@H]1C(=O)NC(C)(C)C
inactive: [1] | [2] | [3] | [4]

C[C@H]1[C@H](NC(=O)/C(=N/OC(C)(C)C(=O)O)c2csc(N)n2)C(=O)N1S(=O)(=O)O (stereo in doubt)
inactive: [1] | [2] | [3] | [4]

C=C(CC)C(=O)c1ccc(OCC(=O)O)c(Cl)c1Cl
inactive: [1] | [2] | [3] | [4]

CN(C)CC/C=C1\c2ccccc2COc2ccccc21
inactive: [1] | [2] | [3] | [4]

CC(C)(C)NC(=O)[C@@H]1CN(Cc2cccnc2)CCN1C[C@@H](O)C[C@@H](Cc1ccccc1)C(=O)N[C@H]1c2ccccc2C[C@H]1O
inactive: [1] | [2] | [3] | [4]
